{"source": "the supplement of paper PMC6555819"}
{"test_system": "VDR:RXRa (NR concentration 270 nM, RXRa partner concentration 90 nM)", "assay": "PBM binding z-score (relative to random genomic background probes); higher = stronger binding; sequences stand for … in GC…GCGATTGACAGCGTAGAATGAAGG", "method": "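Protein-binding microarray (Agilent 4x180K custom design, double-stranded 60-nt probes: 5' GC cap, 34-nt variable region, 24-nt constant primer region; full probe sequence given). Purified or IVT nuclear receptor:RXRα heterodimers (3:1 NR:RXRα, mostly 270:90 nM) or homodimers were incubated for 1 h in PBS with 2% milk and no ligand, then detected with Alexa488 antibodies. Fluorescence from o1-orientation probes (~5 replicates averaged) was converted to z-scores against 500 random hg19 background probes. Variable regions are seed direct-repeat (DR0–DR5) sites, all their single-nucleotide variants and half-site ablations.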"}
{"sequence": "CCGACTGGGGCAAAAGTTACCATACTCAGTACGA", "PBM binding z-score": -0.267}
{"sequence": "TAGTCTAGGTCATGCGGGCCAGTATAGTGTCGGC", "PBM binding z-score": 2.86}
{"sequence": "ATACCAAGGTGATCGTGAGGTCGTTGCTACTAAC", "PBM binding z-score": 3.4}
{"sequence": "TCTGGCAGGCCAGAGGGTCACTCAAGAGGTACGG", "PBM binding z-score": 1.5}
{"sequence": "TTCCCAAGGTGAAGGTCGTTGATCCCTCTGTAGA", "PBM binding z-score": 1.22}
{"sequence": "TCATATAGGTAAAGGTGTAAGTCGAACGATATGA", "PBM binding z-score": 0.297}
{"sequence": "CTCGAAAGGTCCGTTGAGGTGAGTATACGGATAA", "PBM binding z-score": 0.243}
{"sequence": "AGAATGAGGTTAAGATCAGGCAAACAGAATACAT", "PBM binding z-score": 1.23}
{"sequence": "CCTGCTAGGTCAATGGGCAGCTAAAGCAGCTCGC", "PBM binding z-score": 0.356}
{"sequence": "TATACAGGGTCAAGGGCCAGAGTACGAATGTCGA", "PBM binding z-score": 4.43}
{"sequence": "ATCGAAAGGTCGTGAGGCGAGTATACAGAAAGGC", "PBM binding z-score": 3.18}
{"sequence": "ATCTCTAGGTAAGACTCAGTACAGTGAAGAACGC", "PBM binding z-score": 0.435}
{"sequence": "GCAGACAGGTGAAACGCAGGGAACTCAGGGTGGC", "PBM binding z-score": -0.604}
{"sequence": "CGTCCAAGGTGAAGGTCAGTGAAAGAGACTCGAA", "PBM binding z-score": 0.859}
{"sequence": "TAGCCTAGGTCAGATCAGGCCAGTATACGCTATA", "PBM binding z-score": 0.996}
{"sequence": "CCTGCTAGGTCAATGGTCAGCAAAAGCAGCTCGC", "PBM binding z-score": 0.941}
{"sequence": "ATCTCTAGGTAACCAGGTTCAGTGAATGCCGAAC", "PBM binding z-score": 4.05}
{"sequence": "TTACCAAGGTGAAAGGTGGTTGATGCACGCCTTG", "PBM binding z-score": 0.184}
{"sequence": "CCGGACAGGTGAAAGGTAACTCAGTCTGGTACGC", "PBM binding z-score": 0.694}
{"sequence": "GCTATTAGTTGAAAGGGCAGCCGAATGATTCTCG", "PBM binding z-score": 0.0527}
{"sequence": "TAGCCTAGGTCATTGGGGCAGTATAGTACGCATC", "PBM binding z-score": 3.19}
{"sequence": "TCGAGTAGGTTAGGGGAATTCAGAATGGCGTCGA", "PBM binding z-score": -0.154}
{"sequence": "TCTTGGAGATCAGCAGGTTAAGAAAGCTGGCCAA", "PBM binding z-score": 0.335}
{"sequence": "GATACAGGGTCAGCTAGCGGCCAGAGTATGGAAA", "PBM binding z-score": 2.49}
{"sequence": "AATACAGGGTCATCGTAGCCCAGAGTACGCACAG", "PBM binding z-score": 4.83}
{"sequence": "CCTAGTTGGTCAGCAGGTCACACACCGGATATGA", "PBM binding z-score": 2.32}
{"sequence": "CCGAGTCGGTTATGGGGCATTCAGGCAACGGTGA", "PBM binding z-score": -0.358}
{"sequence": "CCTACTGGGCCATCAGCTCATTGATATCAACGTT", "PBM binding z-score": -0.619}
{"sequence": "CTGCCTAGGTCAGGGCCAGTATAGGAGGAACGTT", "PBM binding z-score": 0.0608}
{"sequence": "CCTATTAGTTGACCATAAGGGCAACCGAAGCTCG", "PBM binding z-score": 1.22}
{"sequence": "AGTCAAAGTTCAGGACGAGGTAACGAAAAGCACG", "PBM binding z-score": 2.95}
{"sequence": "CGAACTAGGTCAAGGACAGTGGATCTCCGCACGC", "PBM binding z-score": 1.22}
{"sequence": "TATATTAGTTGAAGGGCAACCGACGAGTCCGTTT", "PBM binding z-score": 0.939}
{"sequence": "CCGACTGGGGCAAAGGTTATCATACTCAGTACGA", "PBM binding z-score": 1.46}
{"sequence": "TCTCGGAGGACACGAAAGGTCAGATCTCGACATC", "PBM binding z-score": 3.38}
{"sequence": "TAGCCTAGGTCATTGGGCGAGTATAGTACGCATC", "PBM binding z-score": 2.14}
{"sequence": "CGTCAAAGTTCAACGTAACGTAACAGAAAGCAGC", "PBM binding z-score": 3.97}
{"sequence": "TCTTATAGGTAAAGGTGAAAGTCGAACGATATGA", "PBM binding z-score": 1.25}
{"sequence": "ATATGTAGGTTATCGGGTCATGCAGTTTGCGCAT", "PBM binding z-score": 4.98}
{"sequence": "CCGACTGGGGCATAAGGTTACCGTAAGCCAGCCC", "PBM binding z-score": 0.108}
